About 1,000 (1.4%) of roughly 69,000 compounds showed an effect of 50% or more. The full list was thinned out, with strong results kept by preference.
Tested on: Leishmania donovani
Experiment: Leishmania intramacrophage assay
Type: functional, organism-based
Set-up: scale not given: in the data most compounds retested in dose-response had high values

Q: How did the “Percent Effect” value (30.3 µM, […]) turn out when Cl.Cl.O=c1[nH]c2ncccc2n1C1CCNCC1 was run?
A: The value was 13.74%.

Q: COc1ccccc1CCN(C)Cc1nc(N)nc(N(C)C)n1 was tested. Which “Percent Effect” value (30.3 µM, […]) did it give?
A: The value was 17.72%.

Q: With Cc1ccc(CN2C[C@@H]3[C@@H](C2)OCC(=O)N3Cc2ccncc2)s1.O=C(O)C(F)(F)F.O=C(O)C(F)(F)F as the molecule, how does the “Percent Effect” value (30.3 µM, […]) read?
A: The value was 15.08%.

Q: With O=C(O)C(F)(F)F.O=C(O)C(F)(F)F.O=C1[C@H]2CN(Cc3ccncc3)C[C@H]2CN1c1ccsc1 as the molecule, how does the “Percent Effect” value (30.3 µM, […]) read?
A: The value was 21.46%.

Q: CCCc1nc(N2CCCC3(CCNC3)C2)c2cnn(C)c2n1 (stereo unspecified) was tested. Which “Percent Effect” value (30.3 µM, […]) did it give?
A: The value was -7.107%.

Q: Which “Percent Effect” value (30.3 µM, […]) does the source give for Cn1ncc2c(N3CCCC4(CCNC4)C3)nc(C(C)(C)C)nc21 (stereo unspecified) here?
A: The value was 88.19%.

Q: Cn1ncc2c(N3CCCN4CCC[C@H]4C3)nc(C(C)(C)C)nc21 was tested. Which “Percent Effect” value (30.3 µM, […]) did it give?
A: Its value is -35.36%.

Q: Which “Percent Effect” value (30.3 µM, […]) does the source give for O=C(N1CCCO1)[C@@]12CCO[C@@H]1CCN(Cc1cccnc1)C2.O=C(O)C(F)(F)F.O=C(O)C(F)(F)F here?
A: Its value is 13.9%.

Q: For CCO[C@H]1CN(CC2CC2)[C@@H]2CCCO[C@H]12.O=C(O)C(F)(F)F, which “Percent Effect” value (30.3 µM, […]) is on record?
A: Its value is 13.63%.

Q: With Cc1ncsc1CN1C[C@@H]2CCCO[C@@H]2[C@H](Nc2ccccn2)C1.O=C(O)C(F)(F)F.O=C(O)C(F)(F)F as the molecule, how does the “Percent Effect” value (30.3 µM, […]) read?
A: The value was -3.269%.

Q: With COc1cc2nc(NCc3ccc(C)nc3)nc(N)c2cc1OC as the molecule, how does the “Percent Effect” value (30.3 µM, […]) read?
A: Its value is 62.6%.

Q: With COc1cc(CNCC(O)c2ccccc2F)cc2c1OCO2 (stereo unspecified) as the molecule, how does the “Percent Effect” value (30 µM) read?
A: The value was 34.29%.

Q: Cc1nc(CN2C[C@@H]3CN(C(=O)c4ccncc4)C[C@@H]3C2)cs1 was tested. Which “Percent Effect” value (30.3 µM, […]) did it give?
A: The value was -18.13%.

Q: How did the “Percent Effect” value (30.3 µM, […]) turn out when Cc1ccc(C(=O)N2C[C@H]3CNC[C@H]3C2)cn1 was run?
A: The value was -11.07%.

Q: With Cc1ccc(C(=O)N2C[C@H]3CN(Cc4csc(C)n4)C[C@H]3C2)cn1 as the molecule, how does the “Percent Effect” value (30.3 µM, […]) read?
A: Its value is 58.41%.

Q: O=C(NC[C@]12COC[C@H]1CN(Cc1cccnc1)C2)c1ccno1.O=C(O)C(F)(F)F.O=C(O)C(F)(F)F was tested. Which “Percent Effect” value (30 µM, 30.03 µM) did it give?
A: The value was 19.24%.

Q: With Cc1ccccc1-n1nc(C)c(CN(C)C(C)Cc2ccccn2)c1C.O=C(O)CC(O)(CC(=O)O)C(=O)O (stereo unspecified) as the molecule, how does the “Percent Effect” value (30.3 µM, […]) read?
A: Its value is 17.55%.

Q: For COCc1cn(C[C@H]2C[C@@H]3CCN2C[C@@H]3C(=O)N2CCOCC2)nn1, which “Percent Effect” value (30.3 µM, […]) is on record?
A: The value was -19.8%.

Q: CC(C)(O)c1cn(C[C@H]2C[C@@H]3CCN2C[C@@H]3C(=O)N2CCOCC2)nn1 was tested. Which “Percent Effect” value (30.3 µM, […]) did it give?
A: Its value is 75.59%.

Q: CC(C)(C)c1cn(C[C@H]2CC3CCN2C[C@@H]3C(=O)N2CCOCC2)nn1 (stereo partly specified) was tested. Which “Percent Effect” value (30.3 µM, […]) did it give?
A: The value was -15.57%.

Q: Which “Percent Effect” value (30.3 µM, […]) does the source give for CN(C)CCN1CCN(Cc2cccs2)Cc2cccnc21.O=C(O)C(F)(F)F.O=C(O)C(F)(F)F.O=C(O)C(F)(F)F here?
A: The value was -2.293%.

Q: For CN(CC1Cc2ccccc2CN1C)C(=O)Cc1cccs1 (stereo unspecified), which “Percent Effect” value (30.3 µM, […]) is on record?
A: The value was 58.51%.

Q: Which “Percent Effect” value (30.3 µM, […]) does the source give for CN(C)[C@@H]1CN(C(=O)Cc2cccs2)[C@@H]2CCCO[C@H]12.O=C(O)C(F)(F)F here?
A: The value was -12.28%.

Q: With Fc1ccc(CN2C[C@@H](OCc3ccccn3)[C@H]3COC[C@H]32)cc1.O=C(O)C(F)(F)F.O=C(O)C(F)(F)F as the molecule, how does the “Percent Effect” value (30.3 µM, […]) read?
A: The value was 38.45%.

Q: CCCn1cc(C(=O)NCCCC(N)=O)c2ccccc21 was tested. Which “Percent Effect” value (30.3 µM, […]) did it give?
A: Its value is 41.21%.

Q: How did the “Percent Effect” value (30.3 µM, […]) turn out when Cc1cc(CNC2(c3ccccc3)CCCCC2)no1 was run?
A: The value was 4.963%.

Q: CC(C)N(C)Cc1cncc2c1CCN(Cc1ccoc1)C2.Cl.Cl.Cl was tested. Which “Percent Effect” value (30.3 µM, […]) did it give?
A: The value was 28.71%.

Q: O=C(O)C(F)(F)F.O=C(O)C(F)(F)F.O=C(O)C(F)(F)F.c1ccc(CO[C@@H]2CN(Cc3cccnc3)[C@@H]3COC[C@@H]32)nc1 was tested. Which “Percent Effect” value (30.3 µM, […]) did it give?
A: The value was -0.4082%.

Q: With CC(N)Cc1ccccc1Sc1ccccc1.O=C(O)/C=C\C(=O)O (stereo unspecified) as the molecule, how does the “Percent Effect” value (30.3 µM, […]) read?
A: The value was 100.2%.

Q: Which “Percent Effect” value (30.3 µM, […]) does the source give for O=C(O)C(F)(F)F.c1ccc(NC[C@@H]2CCC[C@@H]3CN(Cc4cccnc4)C[C@@H]32)nc1 here?
A: The value was 38.85%.

Q: How did the “Percent Effect” value (30.3 µM, […]) turn out when c1ccc(-c2ncc(CN3CCC4(CCNCC4)C3)cn2)cc1 was run?
A: The value was 24.37%.

Q: O=C(C[C@@H]1COC[C@H]2CN(Cc3cccnc3)C[C@@H]12)N1CCCC1.O=C(O)C(F)(F)F.O=C(O)C(F)(F)F was tested. Which “Percent Effect” value (30.3 µM, […]) did it give?
A: The value was -30.89%.

Q: How did the “Percent Effect” value (30 µM, 30.03 µM) turn out when Cc1noc(C)c1CN1CC[C@H]2C[C@@H](c3nccs3)O[C@@H]2C1 was run?
A: Its value is 15.1%.

Q: With COCCN1CC[C@@H]2CN(Cc3cccnc3OC)C[C@@H]2C1.O=C(O)C(F)(F)F.O=C(O)C(F)(F)F as the molecule, how does the “Percent Effect” value (30.3 µM, […]) read?
A: Its value is 55.04%.

Q: With Cc1c(C2N3C[C@]4(C)CN2C[C@](C)(C3)C4=O)[nH]c(=O)[nH]c1=O (stereo partly specified) as the molecule, how does the “Percent Effect” value (30.3 µM, […]) read?
A: Its value is 18.9%.

Q: How did the “Percent Effect” value (30.3 µM, […]) turn out when COc1ccccc1CC(=O)N1C[C@H]2CC[C@@H]1CN(Cc1cscn1)C2 was run?
A: The value was -17.19%.

Q: For CNS(=O)(=O)CC(=O)NC(C)Cc1ccccc1Br (stereo unspecified), which “Percent Effect” value (30.3 µM, […]) is on record?
A: Its value is 6.804%.

Q: With Cl.O=C(N[C@H]1CN[C@H]2CCCO[C@H]21)c1cscn1 as the molecule, how does the “Percent Effect” value (30 µM, 30.03 µM) read?
A: Its value is 25.22%.

Q: How did the “Percent Effect” value (30.3 µM, […]) turn out when Cc1ccc(C(=O)N2C[C@H](N3CCOCC3)[C@@H]3OCCC[C@@H]32)cn1.O=C(O)C(F)(F)F.O=C(O)C(F)(F)F was run?
A: Its value is 2.104%.

Q: How did the “Percent Effect” value (30.3 µM, […]) turn out when CCOc1ccc(-c2cc(CCN)ccc2OC)cc1 was run?
A: Its value is -5.145%.

Q: O=C(NC1CCC1)[C@H]1C[C@H]2NCCO[C@@H]2C1 was tested. Which “Percent Effect” value (30.3 µM, […]) did it give?
A: The value was 13.25%.

Q: Which “Percent Effect” value (30.3 µM, […]) does the source give for Cc1cc(CNC2(c3ccccc3)CCCCC2)on1 here?
A: Its value is 51.47%.

Q: With O=C(O)C(F)(F)F.O=C(O)C(F)(F)F.c1cncc(COC[C@@H]2CCC[C@]23CNCCO3)c1 as the molecule, how does the “Percent Effect” value (30.3 µM, […]) read?
A: Its value is 27.95%.

Q: How did the “Percent Effect” value (30.3 µM, […]) turn out when Cc1cc(CN2CC[C@H]3C[C@@H](c4nccs4)O[C@@H]3C2)no1 was run?
A: The value was 12.1%.

Q: For CC(Cc1cccc(F)c1)NCc1cnc(N2CCN(C)CC2)nc1 (stereo unspecified), which “Percent Effect” value (30.3 µM, […]) is on record?
A: The value was 97.99%.

Q: With Cc1cc(CN2C[C@@H]3COC[C@]3(CNC(=O)c3ccno3)C2)no1 as the molecule, how does the “Percent Effect” value (30 µM, 30.03 µM) read?
A: Its value is 11.65%.

Q: Which “Percent Effect” value (30.3 µM, […]) does the source give for CC(N)Cc1ccccc1Sc1ccc(O)cc1.CC(N)Cc1ccccc1Sc1ccc(O)cc1.O=C(O)C(=O)O (stereo unspecified) here?
A: Its value is 78.04%.

Q: For Cc1nc(C2(NCc3cccc(F)c3F)CCCCC2)no1, which “Percent Effect” value (30.3 µM, […]) is on record?
A: Its value is 15.79%.

Q: For COCCn1cc(C(=O)NCCS(N)(=O)=O)c2ccccc21, which “Percent Effect” value (30.3 µM, […]) is on record?
A: The value was 59.49%.

Q: How did the “Percent Effect” value (30.3 µM, […]) turn out when Cn1nc(CN2CCCCC(N)C2)c2c(Cl)cccc21 (stereo unspecified) was run?
A: The value was 74.89%.

Q: Which “Percent Effect” value (30 µM, 30.03 µM) does the source give for CCN1C[C@H]2[C@@H](C1)N(S(=O)(=O)c1cccnc1)CC[C@H]2OC.O=C(O)C(F)(F)F.O=C(O)C(F)(F)F here?
A: Its value is -25.11%.
